Measurements: PubChem BioAssay AID2685 (National Center for Advancing Translational Sciences (NCATS), 2010)
Out of some 320,000 compounds screened, about 2,100 (0.66%) were called active. Inconclusive results (about 53%) are left out. Calls come from the whole dose curve; as a rule, active = well fitted inhibition curve with a large enough effect in the signal ratio, with a control signal flat (not every such curve was filed as active); inconclusive = small, poorly fitted or top-dose-only effect, or effect the other way, or a change in a side signal; inactive = flat fitted curve, though single readings scatter; the % refers to the signal ratio. The list comes from a sample in which actives are over-represented; it also holds similar structures and randomly drawn compounds.

Test: qHTS Assay for Lipid Storage Modulators in Drosophila S3 Cells;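 for cell number change: cells counted by Cell Tracker Red CMTPX staining in the red channel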; for lipid storage change, negative = inhibition: % is set by controls: 0 for no effect and ±100 for the full control effect
Settings: BODIPY lipid droplet fluorescence, 18-24 h, cells fed with added oleic acid; cell number change: measured here: cell count max response; series mostly up to 46.1 µM; lipid storage change, negative = inhibition: at the top concentration
In short: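 Drosophila S3 cells loaded with oleic acid (400 uM, as added) and compounds at several concentrations; lipid droplets imaged by 488-nm laser-scanning cytometry, 500–530 nm intensity and object ratio to cell channel. Percent activity normalized to 20 uM Triacsin C.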
Potency is the fitted concentration of half-maximal effect.

Compound	lipid storage change, negative = inhibition	cell number change [%]	outcome	Potency
Clc1ccc(-c2noc(CCCOc3ccccc3)n2)cc1	–	-10.9	inactive	–
O=C(O)c1oc2ccc(Br)cc2c1-n1cccc1	–	–	inactive	–
O=c1c(Cl)c2oc3ccccc3nc-2c2ccccc12	–	13.2	–	11.6 µM (active)
O=C(c1ccccc1)N1CCN=C1SCc1ccc([N+](=O)[O-])cc1	0.791% (inactive)	12	–	–
COc1cccc(-c2cc(C(=O)Nc3ccc(OC)c(OC)c3)no2)c1	5.84% (inactive)	-25.5	–	–
COc1ccccc1OCCC(=O)Nc1cccc(S(=O)(=O)N2CCCCC2)c1	14.9% (inactive)	9.54	–	–
COc1ccc(C(=O)Nc2nnc(SCC(=O)NCc3ccco3)s2)cc1OC	-13.8% (inactive)	–	–	–
Cc1cc(C)n(-c2nnc(C)c(=O)[nH]2)n1	–	–	inactive	–
COc1ccc(CN2c3cc(S(=O)(=O)N4CCOCC4)ccc3N3CCCC32)cc1 (centres undefined)	–	1.21	–	16.4 µM (active)
COc1ccccc1N1CCN(C(c2cc3cc(C)ccc3[nH]c2=O)c2nnnn2C2CCCC2)CC1 (centres undefined)	9.5% (inactive)	10.4	–	–
Cc1cc(OC(C)C(=O)N2CCN(c3ccccc3)CC2)c2c(C)c(C)c(=O)oc2c1 (centres undefined)	–	5.19	inactive	–
CCOC(=O)c1c2c3c(cccc3n(C)c1=O)C(=O)c1ccccc1-2	–	-24.8	–	13 µM (active)
N#C/C(=C(/O)c1ccc([N+](=O)[O-])o1)c1nc2ccccc2[nH]1	–	-1.26	inactive	–
Fc1ccc(-c2cc(C(F)(F)F)nc(NCc3cccs3)n2)cc1	11.1% (inactive)	10.1	–	–
Cc1ccc(SCc2cc(=O)n3[nH]c(C)nc3n2)cc1	–	–	inactive	–
CCOc1ccc(NC(=O)CN(C)C(=O)COc2cccc3c2OC(C)(C)C3)cc1OCC	0.121% (inactive)	-24.3	–	–
CSCc1ccc(C(=O)NC2CC(C)(C)Cc3c2cnn3-c2ccc(F)cc2)o1 (centres undefined)	–	-25.2	–	25.9 µM (active)
CCOC(=O)C1(Cc2cccc(Cl)c2)CCCN(C(=O)c2cc(C)on2)C1 (centres undefined)	–	6.36	inactive	–
COc1ccccc1C(=O)NCCn1cc(SCC(=O)NCC2CCCO2)c2ccccc21 (centres undefined)	–	-16.8	–	18.4 µM (active)
Cn1c(N)c(C(=O)/C=C/c2ccccc2)c(=O)[nH]c1=O	–	12.4	inactive	–
COc1ccc(/C=C2\SC(=S)N(N3CCOCC3)C2=O)c(OC)c1	–	7.5	inactive	–
O=C(N/N=C/c1nn(-c2ccccc2)cc1-c1ccc(Cl)cc1)c1ccncc1	-4.31% (inactive)	11.9	–	–
COc1ccccc1CNC(=O)c1cccs1	14.8% (inactive)	-14	–	–
O=C(O)c1ccc(N2C(=O)CC(N3CCN(c4cccc(Cl)c4)CC3)C2=O)cc1 (centres undefined)	9.41% (inactive)	-9.85	–	–
CCN(C(=O)CSc1nnc(COc2ccccc2F)n1N)C1CCS(=O)(=O)C1 (centres undefined)	–	–	inactive	–
Cn1c(=O)c(C(=O)NNC(=O)c2ccc(Br)cc2)c(O)c2ccccc21	–	12.5	–	16.4 µM (active)
O=CN1CCN(C(=O)C(=O)c2cn(CC(=O)N3CCCCC3)c3ccccc23)CC1	5.33% (inactive)	4.31	–	–
